What was measured:
Assay in all cases: log2 ratio of Biotin-Ahx-Ub-VS probe labelling (fragment/DMSO); higher = less target engagement (more negative = stronger competition), active = hit call of the paper (q ≤ 0.05, log2 ratio ≤ -1)
Conditions in all cases: compound concentration: 200 uM; treatment time: 3 h
[1] = biological target: USP34 (UniProt Q70CQ2)
Summary of the method: (§1)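 Labelling with Biotin-Ahx-Ub-VS (0.5 µM final, 1 h) followed a 3 h triplicate treatment of HEK293T lysate (495 µg per sample, Tris/CHAPS/IGEPAL buffer with protease inhibitors) with fragment at 200 µM or vehicle. Labelled DUBs were NeutrAvidin-enriched, digested with LysC and trypsin, and run by diaPASEF LC-MS/MS. The values, average log2 fragment/vehicle ratios by unpaired t-test, come from global-median-normalised Spectronaut label-free quantities. Proteins with ≥2 unique peptides were used.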

[2] = biological target: T1, USP36 (UniProt Q9P275)
T1 sequence (whole entry): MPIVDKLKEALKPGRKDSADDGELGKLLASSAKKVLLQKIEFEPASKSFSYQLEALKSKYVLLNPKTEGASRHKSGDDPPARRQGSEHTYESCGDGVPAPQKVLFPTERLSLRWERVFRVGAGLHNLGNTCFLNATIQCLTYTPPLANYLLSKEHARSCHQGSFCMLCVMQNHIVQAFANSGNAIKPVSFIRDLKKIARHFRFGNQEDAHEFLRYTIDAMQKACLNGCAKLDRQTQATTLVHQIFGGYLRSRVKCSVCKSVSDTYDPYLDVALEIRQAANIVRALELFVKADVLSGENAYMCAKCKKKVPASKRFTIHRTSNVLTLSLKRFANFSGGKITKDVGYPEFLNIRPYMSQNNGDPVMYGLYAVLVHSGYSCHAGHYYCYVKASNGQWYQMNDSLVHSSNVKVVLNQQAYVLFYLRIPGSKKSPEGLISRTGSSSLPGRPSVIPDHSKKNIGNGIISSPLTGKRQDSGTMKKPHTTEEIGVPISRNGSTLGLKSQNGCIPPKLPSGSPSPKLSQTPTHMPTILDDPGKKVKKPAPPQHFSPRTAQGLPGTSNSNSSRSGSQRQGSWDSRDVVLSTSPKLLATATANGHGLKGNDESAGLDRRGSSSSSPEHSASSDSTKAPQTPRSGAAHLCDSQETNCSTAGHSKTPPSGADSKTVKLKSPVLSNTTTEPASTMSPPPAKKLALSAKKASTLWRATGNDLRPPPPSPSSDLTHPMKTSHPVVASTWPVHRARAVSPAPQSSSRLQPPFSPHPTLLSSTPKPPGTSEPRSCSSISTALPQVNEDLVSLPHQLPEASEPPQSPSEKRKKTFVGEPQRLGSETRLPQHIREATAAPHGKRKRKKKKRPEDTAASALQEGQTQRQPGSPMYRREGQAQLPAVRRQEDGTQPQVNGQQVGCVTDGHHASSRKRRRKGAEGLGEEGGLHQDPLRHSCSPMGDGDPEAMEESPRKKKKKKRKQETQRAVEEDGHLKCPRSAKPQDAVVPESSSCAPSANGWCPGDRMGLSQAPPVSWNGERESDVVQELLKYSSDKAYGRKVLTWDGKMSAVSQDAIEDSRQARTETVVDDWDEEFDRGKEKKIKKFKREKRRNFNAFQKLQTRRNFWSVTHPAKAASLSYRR
Summary of the method: as §1

[3] = biological target: T2, USP38 (UniProt Q8NB14)
T2 sequence (whole entry): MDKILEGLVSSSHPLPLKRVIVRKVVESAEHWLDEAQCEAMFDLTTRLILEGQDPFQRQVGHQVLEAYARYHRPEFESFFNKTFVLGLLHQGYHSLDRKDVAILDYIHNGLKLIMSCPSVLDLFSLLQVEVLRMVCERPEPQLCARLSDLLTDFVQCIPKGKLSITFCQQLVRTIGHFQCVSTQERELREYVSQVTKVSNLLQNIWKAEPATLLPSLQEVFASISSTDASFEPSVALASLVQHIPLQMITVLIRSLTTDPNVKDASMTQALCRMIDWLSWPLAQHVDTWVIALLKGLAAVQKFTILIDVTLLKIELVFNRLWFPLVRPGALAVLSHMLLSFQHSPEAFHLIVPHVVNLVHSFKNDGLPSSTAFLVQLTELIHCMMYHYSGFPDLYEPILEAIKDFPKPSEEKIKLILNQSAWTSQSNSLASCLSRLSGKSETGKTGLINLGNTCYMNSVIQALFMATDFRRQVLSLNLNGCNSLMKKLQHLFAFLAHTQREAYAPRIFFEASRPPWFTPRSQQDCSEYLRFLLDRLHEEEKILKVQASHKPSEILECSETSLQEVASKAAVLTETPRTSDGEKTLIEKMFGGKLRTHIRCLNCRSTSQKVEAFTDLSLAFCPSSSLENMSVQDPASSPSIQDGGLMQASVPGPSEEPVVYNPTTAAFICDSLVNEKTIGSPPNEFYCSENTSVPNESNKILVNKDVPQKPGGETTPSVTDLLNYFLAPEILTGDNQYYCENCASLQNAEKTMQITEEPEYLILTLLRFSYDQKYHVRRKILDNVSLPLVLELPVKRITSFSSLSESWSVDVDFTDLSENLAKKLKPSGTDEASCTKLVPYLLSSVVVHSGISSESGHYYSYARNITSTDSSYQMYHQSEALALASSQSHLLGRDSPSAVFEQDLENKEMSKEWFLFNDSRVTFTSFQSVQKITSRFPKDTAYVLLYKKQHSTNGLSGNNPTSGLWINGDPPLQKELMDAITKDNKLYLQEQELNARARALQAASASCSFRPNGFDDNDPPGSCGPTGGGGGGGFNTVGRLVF
Summary of the method: as §1

[4] = biological target: T3, USP39 (UniProt Q53GS9)
T3 sequence (whole entry): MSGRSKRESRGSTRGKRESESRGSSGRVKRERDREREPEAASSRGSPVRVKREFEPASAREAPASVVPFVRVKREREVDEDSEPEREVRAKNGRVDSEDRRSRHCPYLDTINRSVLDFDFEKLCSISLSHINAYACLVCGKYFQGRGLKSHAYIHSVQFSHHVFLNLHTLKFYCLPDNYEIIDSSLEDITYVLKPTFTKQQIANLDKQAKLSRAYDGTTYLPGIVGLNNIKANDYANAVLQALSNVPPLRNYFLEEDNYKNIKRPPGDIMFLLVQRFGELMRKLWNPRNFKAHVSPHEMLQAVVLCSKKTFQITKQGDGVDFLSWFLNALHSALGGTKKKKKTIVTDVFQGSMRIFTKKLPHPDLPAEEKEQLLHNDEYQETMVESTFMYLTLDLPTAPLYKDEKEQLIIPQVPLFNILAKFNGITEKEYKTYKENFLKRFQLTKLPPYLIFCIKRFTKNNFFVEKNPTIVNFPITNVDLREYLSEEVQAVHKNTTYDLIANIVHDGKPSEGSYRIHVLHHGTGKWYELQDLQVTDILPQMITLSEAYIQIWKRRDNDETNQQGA
Summary of the method: as §1

[5] = biological target: T4, USP4 (UniProt Q13107)
T4 sequence (whole entry): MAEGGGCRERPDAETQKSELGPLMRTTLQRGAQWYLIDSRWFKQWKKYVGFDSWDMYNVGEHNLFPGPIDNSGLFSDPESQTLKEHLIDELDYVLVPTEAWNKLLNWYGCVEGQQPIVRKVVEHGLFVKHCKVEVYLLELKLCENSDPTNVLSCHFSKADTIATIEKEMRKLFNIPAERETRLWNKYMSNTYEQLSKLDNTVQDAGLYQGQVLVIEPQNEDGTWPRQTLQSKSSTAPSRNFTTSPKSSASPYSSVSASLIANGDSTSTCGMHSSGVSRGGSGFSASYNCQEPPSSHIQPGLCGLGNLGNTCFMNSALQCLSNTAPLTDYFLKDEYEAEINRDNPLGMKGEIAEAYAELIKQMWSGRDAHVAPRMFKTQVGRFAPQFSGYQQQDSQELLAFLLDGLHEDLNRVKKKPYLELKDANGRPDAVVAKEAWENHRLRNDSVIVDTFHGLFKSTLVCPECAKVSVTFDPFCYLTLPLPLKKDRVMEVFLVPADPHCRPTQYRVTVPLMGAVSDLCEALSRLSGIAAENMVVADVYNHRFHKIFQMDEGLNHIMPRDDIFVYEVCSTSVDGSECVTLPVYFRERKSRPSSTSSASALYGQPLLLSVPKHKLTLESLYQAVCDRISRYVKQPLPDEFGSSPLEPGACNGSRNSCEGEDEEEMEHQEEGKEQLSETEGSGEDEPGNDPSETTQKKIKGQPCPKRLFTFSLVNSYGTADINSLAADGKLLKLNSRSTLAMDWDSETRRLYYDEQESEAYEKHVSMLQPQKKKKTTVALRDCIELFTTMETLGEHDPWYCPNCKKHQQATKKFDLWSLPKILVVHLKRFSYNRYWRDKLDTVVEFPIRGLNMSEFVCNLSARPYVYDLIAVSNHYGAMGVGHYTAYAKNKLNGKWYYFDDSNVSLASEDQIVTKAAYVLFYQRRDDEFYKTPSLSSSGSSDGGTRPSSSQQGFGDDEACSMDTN
Summary of the method: as §1

Measured: log2 ratio of Biotin-Ahx-Ub-VS probe labelling

Sequence of USP34 (Q70CQ2 whole entry, the tested form may be a part): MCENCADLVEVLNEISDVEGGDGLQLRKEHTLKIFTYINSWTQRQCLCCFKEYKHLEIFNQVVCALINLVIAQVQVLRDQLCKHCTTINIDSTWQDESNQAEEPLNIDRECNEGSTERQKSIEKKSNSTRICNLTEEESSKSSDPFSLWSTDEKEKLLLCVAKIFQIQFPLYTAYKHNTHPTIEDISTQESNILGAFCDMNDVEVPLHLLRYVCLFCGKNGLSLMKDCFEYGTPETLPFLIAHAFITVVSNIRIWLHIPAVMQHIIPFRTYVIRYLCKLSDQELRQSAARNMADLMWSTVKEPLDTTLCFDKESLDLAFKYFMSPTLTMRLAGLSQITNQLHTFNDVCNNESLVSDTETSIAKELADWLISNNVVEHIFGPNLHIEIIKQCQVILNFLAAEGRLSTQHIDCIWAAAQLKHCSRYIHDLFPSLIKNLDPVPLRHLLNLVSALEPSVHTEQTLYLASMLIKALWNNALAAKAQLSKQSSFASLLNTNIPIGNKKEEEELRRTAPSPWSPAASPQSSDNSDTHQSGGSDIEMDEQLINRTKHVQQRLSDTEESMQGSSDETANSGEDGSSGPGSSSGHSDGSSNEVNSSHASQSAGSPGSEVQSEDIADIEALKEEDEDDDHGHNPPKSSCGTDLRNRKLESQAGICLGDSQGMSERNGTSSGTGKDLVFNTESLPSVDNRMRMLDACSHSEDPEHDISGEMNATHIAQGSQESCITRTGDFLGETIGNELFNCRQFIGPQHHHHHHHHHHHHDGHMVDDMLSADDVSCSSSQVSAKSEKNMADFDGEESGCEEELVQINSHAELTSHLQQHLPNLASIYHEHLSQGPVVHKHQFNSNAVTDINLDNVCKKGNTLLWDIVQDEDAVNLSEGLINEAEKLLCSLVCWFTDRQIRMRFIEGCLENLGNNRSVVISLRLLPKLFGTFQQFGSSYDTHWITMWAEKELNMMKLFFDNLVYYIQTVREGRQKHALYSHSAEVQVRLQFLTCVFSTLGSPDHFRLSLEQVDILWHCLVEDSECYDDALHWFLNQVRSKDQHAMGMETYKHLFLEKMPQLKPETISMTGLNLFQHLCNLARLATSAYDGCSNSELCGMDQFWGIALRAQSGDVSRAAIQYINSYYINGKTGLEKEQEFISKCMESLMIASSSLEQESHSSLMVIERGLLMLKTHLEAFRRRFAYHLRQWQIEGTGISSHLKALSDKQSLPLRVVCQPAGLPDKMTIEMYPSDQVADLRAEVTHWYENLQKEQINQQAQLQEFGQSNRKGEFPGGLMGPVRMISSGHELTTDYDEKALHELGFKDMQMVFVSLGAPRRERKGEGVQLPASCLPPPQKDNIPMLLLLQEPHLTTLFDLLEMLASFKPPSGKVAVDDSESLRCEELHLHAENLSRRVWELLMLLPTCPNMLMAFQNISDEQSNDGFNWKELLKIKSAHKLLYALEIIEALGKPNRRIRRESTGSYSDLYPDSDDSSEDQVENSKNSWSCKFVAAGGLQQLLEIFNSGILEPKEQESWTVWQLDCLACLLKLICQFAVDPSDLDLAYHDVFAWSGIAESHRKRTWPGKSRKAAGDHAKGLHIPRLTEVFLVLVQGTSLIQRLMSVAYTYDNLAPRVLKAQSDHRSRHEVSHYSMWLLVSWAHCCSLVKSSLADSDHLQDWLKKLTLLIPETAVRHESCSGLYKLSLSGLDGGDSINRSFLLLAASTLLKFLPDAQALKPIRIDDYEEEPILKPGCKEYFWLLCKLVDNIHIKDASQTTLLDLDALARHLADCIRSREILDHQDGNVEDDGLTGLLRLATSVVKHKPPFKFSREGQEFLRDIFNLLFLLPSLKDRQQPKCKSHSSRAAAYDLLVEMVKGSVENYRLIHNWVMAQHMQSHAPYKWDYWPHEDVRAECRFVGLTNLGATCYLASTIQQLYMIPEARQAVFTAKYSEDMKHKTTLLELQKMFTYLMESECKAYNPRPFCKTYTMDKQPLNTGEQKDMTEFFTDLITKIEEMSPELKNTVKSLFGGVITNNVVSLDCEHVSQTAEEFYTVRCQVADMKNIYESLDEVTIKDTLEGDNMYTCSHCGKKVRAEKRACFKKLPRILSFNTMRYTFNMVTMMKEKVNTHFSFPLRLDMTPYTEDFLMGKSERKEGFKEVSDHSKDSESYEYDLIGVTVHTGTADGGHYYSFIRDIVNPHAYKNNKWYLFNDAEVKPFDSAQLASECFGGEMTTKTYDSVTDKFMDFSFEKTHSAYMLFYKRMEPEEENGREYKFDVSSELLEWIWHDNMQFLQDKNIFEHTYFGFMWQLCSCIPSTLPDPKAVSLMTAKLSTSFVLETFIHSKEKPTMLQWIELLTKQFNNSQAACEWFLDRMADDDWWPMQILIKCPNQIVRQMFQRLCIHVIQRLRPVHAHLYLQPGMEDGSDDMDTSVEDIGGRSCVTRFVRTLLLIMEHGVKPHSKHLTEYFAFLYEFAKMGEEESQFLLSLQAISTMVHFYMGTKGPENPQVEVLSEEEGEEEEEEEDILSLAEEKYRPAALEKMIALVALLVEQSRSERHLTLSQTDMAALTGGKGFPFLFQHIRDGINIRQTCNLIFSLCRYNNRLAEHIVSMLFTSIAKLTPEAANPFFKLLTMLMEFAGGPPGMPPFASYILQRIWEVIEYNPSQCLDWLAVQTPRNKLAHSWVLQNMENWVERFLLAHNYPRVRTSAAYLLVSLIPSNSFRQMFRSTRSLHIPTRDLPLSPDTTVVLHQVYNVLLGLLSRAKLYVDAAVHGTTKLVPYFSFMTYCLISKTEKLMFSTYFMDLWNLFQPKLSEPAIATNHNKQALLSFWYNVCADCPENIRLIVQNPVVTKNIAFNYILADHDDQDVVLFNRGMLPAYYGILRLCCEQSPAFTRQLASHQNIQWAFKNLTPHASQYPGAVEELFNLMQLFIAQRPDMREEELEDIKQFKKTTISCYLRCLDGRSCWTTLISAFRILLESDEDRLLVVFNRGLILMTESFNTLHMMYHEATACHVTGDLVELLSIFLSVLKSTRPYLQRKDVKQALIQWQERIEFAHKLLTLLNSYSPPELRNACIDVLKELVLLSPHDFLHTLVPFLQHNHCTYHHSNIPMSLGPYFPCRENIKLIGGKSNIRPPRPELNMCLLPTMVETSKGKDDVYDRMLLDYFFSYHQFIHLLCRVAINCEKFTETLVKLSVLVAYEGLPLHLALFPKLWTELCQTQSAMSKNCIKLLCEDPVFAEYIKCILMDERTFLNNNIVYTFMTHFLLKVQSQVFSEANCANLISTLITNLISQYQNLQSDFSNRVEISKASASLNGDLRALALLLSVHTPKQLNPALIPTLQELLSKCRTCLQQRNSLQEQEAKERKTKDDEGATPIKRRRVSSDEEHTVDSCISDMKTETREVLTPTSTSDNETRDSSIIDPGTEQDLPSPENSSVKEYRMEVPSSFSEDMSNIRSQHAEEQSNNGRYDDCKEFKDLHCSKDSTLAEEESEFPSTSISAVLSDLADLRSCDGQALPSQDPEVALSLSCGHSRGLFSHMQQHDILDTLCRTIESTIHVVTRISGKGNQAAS

Cc1ccccc1C1(CNC(=O)CCl)CCOCC1
inactive: [1] 0.051 | [2] 0.0925 | [3] -0.0365 | [4] -0.165 | [5] -0.221

Reference: the supplement of paper PMC11732987, “Enantioselective OTUD7B fragment discovery through chemoproteomics screening and high-throughput optimisation” (Communications Chemistry, 2025)
